Key:
Experiment in all cases: PBM binding z-score (relative to random genomic background probes); higher = stronger binding; sequences stand for … in GC…GCGATTGACAGCGTAGAATGAAGG
[1] = system: FXR:RXRa (NR concentration 270 nM, RXRa partner concentration 90 nM)
In short: (§1)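 Antibodies against each partner of ligand-free nuclear receptor dimers (one per run) detected binding on custom Agilent 4×180K protein-binding microarrays after 1 h incubation. The double-stranded probes had 34-nt variable regions carrying direct-repeat seeds, single-nucleotide variants, half-site ablations and random human genomic background sequences. Binding z-scores, from regression-normalized fluorescence, use the random background probes as reference.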

[2] = system: LXRa:RXRa (NR concentration 270 nM, RXRa partner concentration 90 nM)
In short: as §1

[3] = system: LXRa homodimer (NR concentration 270 nM)
In short: as §1

[4] = system: LXRb:RXRa (NR concentration 270 nM, RXRa partner concentration 90 nM)
In short: as §1

[5] = system: LXRb homodimer (NR concentration 270 nM)
In short: as §1

[6] = system: PPARa:RXRa (NR concentration 270 nM, RXRa partner concentration 90 nM)
In short: as §1

[7] = system: PPARg:RXRa (NR concentration 180 nM, RXRa partner concentration 90 nM)
In short: as §1

[8] = system: PPARg:RXRa 270nM:90nM, anti-RXR (NR concentration 270 nM, RXRa partner concentration 90 nM)
In short: as §1

[9] = system: PPARg:RXRa 30nM:10nM, anti-RXR (NR concentration 30 nM, RXRa partner concentration 10 nM)
In short: as §1

[10] = system: PPARg:RXRa 90nM:30nM, anti-RXR (NR concentration 90 nM, RXRa partner concentration 30 nM)
In short: as §1

[11] = system: PPARg:RXRa DBDmut IVT, anti-RXR (DBD mutation: RXRa K156A/R161A, NR concentration 270 nM, RXRa partner concentration 90 nM)
In short: as §1

[12] = system: PPARg:RXRa IVT, anti-PPARg (NR concentration 270 nM, RXRa partner concentration 90 nM)
In short: as §1

[13] = system: PPARg DBDmut:RXRa IVT, anti-PPARg (DBD mutation: PPARg1 K132A/R137A, NR concentration 270 nM, RXRa partner concentration 90 nM)
In short: as §1

[14] = system: PPARg DBDmut IVT, anti-PPARg (DBD mutation: PPARg1 K132A/R137A, NR concentration 270 nM)
In short: as §1

[15] = system: PPARg homodimer (NR concentration 180 nM)
In short: as §1

[16] = system: PXR:RXRa (NR concentration 270 nM, RXRa partner concentration 90 nM)
In short: as §1

[17] = system: PXR homodimer (NR concentration 270 nM)
In short: as §1

[18] = system: RARa:RXR (NR concentration 270 nM, RXRa partner concentration 90 nM)
In short: as §1

[19] = system: RARa homodimer (NR concentration 270 nM)
In short: as §1

[20] = system: RARb:RXRa (NR concentration 270 nM, RXRa partner concentration 90 nM)
In short: as §1

| Sequence | PBM binding z-score [1] | PBM binding z-score [2] | PBM binding z-score [3] | PBM binding z-score [4] | PBM binding z-score [5] | PBM binding z-score [6] | PBM binding z-score [7] | PBM binding z-score [8] | PBM binding z-score [9] | PBM binding z-score [10] | PBM binding z-score [11] | PBM binding z-score [12] | PBM binding z-score [13] | PBM binding z-score [14] | PBM binding z-score [15] | PBM binding z-score [16] | PBM binding z-score [17] | PBM binding z-score [18] | PBM binding z-score [19] | PBM binding z-score [20] |
| --- | --- | --- | --- | --- | --- | --- | --- | --- | --- | --- | --- | --- | --- | --- | --- | --- | --- | --- | --- | --- |
| TGATATAGGTAAACAGGTGAAAGTCCGTAAGTTA | 0.277 | 0.353 | 0.0822 | 0.388 | 0.0217 | 2.37 | 3.95 | 3.81 | 1.65 | 3.09 | 5.35 | 5.64 | 1.01 | 0.48 | 0.911 | 0.29 | 0.346 | 0.703 | 1.11 | 0.511 |
| TAGCCTAGGTCATGCAGGCCAGTATAGTGTCGGC | 3.92 | 2.91 | 0.151 | 1.7 | -0.186 | 3.38 | 2.19 | 2.37 | 0.209 | 1.34 | 1.84 | 2.9 | 0.61 | 0.0782 | 1.52 | 1.77 | -0.409 | 2.37 | -0.161 | 3.66 |
| ATTGAAAGGTCGACGAGGTGAGTATACACCGTTT | 4.73 | 3.32 | 0.465 | 2.94 | 0.545 | 4.55 | 3.33 | 3.53 | 1.38 | 2.5 | 0.761 | 2.3 | 1.58 | 1.35 | 1.78 | 3.19 | 0.959 | 3.86 | 0.685 | 4.05 |
| ATCGAAAGGTCGTGAGGTGAGTGTACAGAAAGGC | 4.91 | 4.05 | 0.411 | 3.06 | 0.507 | 4.99 | 3.61 | 4.47 | 1.35 | 3.32 | 0.429 | 2.63 | 1.08 | 0.59 | 1.74 | 3.17 | 0.525 | 3.97 | 1.08 | 4.04 |
| CTCGAAAGGTCGTTCTCAGGTGAGTATACCAAAC | 5.6 | 4.19 | 1.08 | 3.68 | 1.37 | 4.56 | 1.99 | 3.08 | 0.949 | 2.29 | 0.679 | 1.61 | 0.926 | 0.753 | 2.11 | 3.62 | 0.471 | 4.19 | -0.0759 | 3.71 |
| AGTCAAAGTTCACTAAGTAACGTAAGATTCAGCT | 4.76 | 4.94 | 3.18 | 3.15 | 1.11 | 3.95 | 5.72 | 5.28 | 2.69 | 4.76 | 0.606 | 2.21 | 1.04 | 1.31 | 1.66 | 3.63 | 2.31 | 2.77 | 1.23 | 4.8 |
| TCATATACGTAAATGCTAGGTGAAAGTCCGATCT | 0.742 | 0.449 | 0.327 | 0.861 | 0.278 | 0.771 | 0.633 | 2.14 | 3.51 | 2.66 | 2.16 | 0.926 | 0.89 | 1.72 | 0.664 | 0.565 | 0.25 | 0.743 | 0.987 | 0.357 |
| ATTTGTAGGTTAGCTGGGGTCATTCAGACTAGGC | 4.72 | 6 | 4.63 | 5.23 | 2.54 | 5.2 | 4.29 | 4.6 | 2.42 | 3.79 | 5.34 | 5.05 | 2.63 | 3.11 | 4.33 | 6.6 | 4.49 | 5.99 | 2.49 | 3.52 |
| ATCTCTAGGTAACAAGTTCAGTGATAGAGAGGAC | 0.623 | 0.613 | 0.594 | 0.524 | 1.01 | 1.34 | 1.67 | 1.87 | 1.19 | 1.53 | 3.07 | 2.7 | 1.93 | 1.91 | 1.18 | 1.7 | 1.97 | 0.777 | 1.13 | 1.69 |
